Assay [1] has as its system HT29 RNF43 G659fs (RNF43 659mut, CRISPR-edited). Put plainly: cell viability activity relative to DMSO (negative = inhibition); higher = more viable cells (less growth inhibition). As to conditions: 5 µM; 96 h. The procedure:
(§1)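 Broad Repurposing Library primary screen at a single dose of 5 uM. HT29 sg-Ctrl and HT29 RNF43 G659fs CRISPR-edited isogenic cells were seeded at 2500 cells/well in 384-well plates in duplicate and treated for 96 h. Viability was read by CellTiter-Glo and reported as % activity relative to DMSO, with MG132 as the positive control (negative = growth inhibition).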

Assay [2] deals with HT29 sg-Ctrl (RNF43 wildtype). The description is as above. The following applies: 5 µM; 96 h. The procedure:
as §1

With `FC(F)(F)Oc1ccc2nc(-c3ccc(OCCOCCOc4ccc(-c5nc6ccc(OC(F)(F)F)cc6[nH]5)nc4)cn3)[nH]c2c1`, the cell viability activity is -37.9% in assay [1] and -16% in assay [2].
In the same order, the values of `COC(=O)[C@]12CCC(C)(C)C[C@H]1[C@H]1C(=O)C=C3[C@@]4(C)C=C(C#N)C(=O)C(C)(C)[C@@H]4CC[C@@]3(C)[C@]1(C)CC2` are -96.8% and -93.4%.
For the compound `CNC(=O)c1ccccc1Nc1nc(Nc2ccc3c(c2OC)CCC[C@H](N2CCN(CCO)CC2)C3)ncc1Cl`, the cell viability activity in assay [1] was -89.4%; in assay [2] it was -85.5%.
On to `CN1CCN(CCOc2cc(OC3CCOCC3)c3c(Nc4c(Cl)ccc5c4OCO5)ncnc3c2)CC1`, for which the values for the cell viability activity in assay [1] and in assay [2] were -54.8% and -58.9%, respectively.
As to `Cc1cc(Nc2cc(N3CCN(C)CC3)nc(Sc3ccc(NC(=O)C4CC4)cc3)n2)n[nH]1`, the cell viability activity in assay [1] was -22.2%; in assay [2], -38.2%.
In the case of `CC(=O)Nc1nc(C)c(-c2ccc(Cl)c(S(=O)(=O)NCCO)c2)s1`, the cell viability activity was -53.2% in assay [1] and -38.4% in assay [2].
For the compound `CCCCCCCCCCCCCCCC[N+](C)(C)Cc1ccccc1`, the cell viability activity is -46.6% in assay [1] and -34.3% in assay [2].
For the compound `CCCCNc1ncc2c(-c3ccc(CN4CCN(C)CC4)cc3)cn([C@H]3CC[C@H](O)CC3)c2n1`, the results for the cell viability activity in assay [1] and in assay [2] were -89.4% and -91.1%, respectively.
In the same order, the values of `CO[C@@H]1[C@H](N(C)C(=O)c2ccccc2)C[C@H]2O[C@]1(C)n1c3ccccc3c3c4c(c5c6ccccc6n2c5c31)C(=O)NC4` are -53.8% and -61.4%.
In the same order, the values of `COc1cc2ncn(-c3cc(OCc4ccccc4C(F)(F)F)c(C(N)=O)s3)c2cc1OC` are -72.5% and -65.4%.
With `CC(C)C[C@@H](C=O)NC(=O)[C@H](CC(C)C)NC(=O)[C@H](CC(C)C)NC(=O)OCc1ccccc1`, the cell viability activity was -96.9% in assay [1] and -96.2% in assay [2].
Take `NC1(Cc2ccc(Cl)cc2)CCN(c2ncnc3[nH]ccc23)CC1`: the figures for the cell viability activity in assay [1] and in assay [2] were -39.2% and -20.8%, respectively.
In the same order, the values of `O=C1NCCN1CCN1CCC(c2cn(-c3ccc(F)cc3)c3ccc(Cl)cc23)CC1` are -93.7% and -83.7%.
For the compound `O=C(O)C[C@H](O)C[C@H](O)/C=C/c1c(C2CC2)nc2ccccc2c1-c1ccc(F)cc1`, the results for the cell viability activity in assay [1] and in assay [2] were -25.1% and -8.8%, respectively.
In the same order, the values of `O=C(O)c1ccc(-n2nc(-c3ccccc3O)nc2-c2ccccc2O)cc1` are -27.9% and -27.1%.
In the same order, the values of `Oc1c(Cl)cc(Cl)c(Cl)c1Cc1c(O)c(Cl)cc(Cl)c1Cl` are -49% and -40.9%.
In the same order, the values of `CC(=O)OC1CC2CCC1(C)C2(C)C` (stereo not given) are -28.1% and -26.5%.
Consider `COc1c(OCCCN2CCOCC2)ccc2c3n(c(=NC(=O)c4cnc(N)nc4)nc12)CCN3`, for which the cell viability activity was -59.6% in assay [1] and -46.8% in assay [2].
In the same order, the values of `Cn1cncc1[C@@](N)(c1ccc(Cl)cc1)c1ccc2c(c1)c(-c1cccc(Cl)c1)cc(=O)n2C` are -30.6% and -33.3%.
Turning to `CN(C)c1ccc(C(=C2C=CC(=[N+](C)C)C=C2)c2ccc(N(C)C)cc2)cc1`, the cell viability activity is -96.3% in assay [1] and -89.3% in assay [2].
For the compound `CCNCCCNCCCCNCCCNCC`, the cell viability activity in assay [1] was -31%; in assay [2] it was -43.8%.
In the same order, the values of `CS[C@H]1SC[C@H]2C(=O)N(C)[C@@H](C(C)C)C(=O)OC[C@@H](NC(=O)c3cnc4ccccc4n3)C(=O)N[C@@H](C)C(=O)N(C)[C@@H]1C(=O)N(C)[C@@H](C(C)C)C(=O)OC[C@@H](NC(=O)c1cnc3ccccc3n1)C(=O)N[C@@H](C)C(=O)N2C` are -88% and -86.6%.
In the same order, the values of `CN1CCN(Cc2ccc(Nc3ncc(Cl)c(Nc4ccccc4S(=O)(=O)N(C)C)n3)cc2)CC1` are -94.8% and -96.1%.
In the same order, the values of `Cc1[nH]nc2ccc(-c3cncc(OC[C@@H](N)Cc4ccccc4)c3)cc12` are -89.5% and -90.7%.
With `C[C@H]1O[C@H](O[C@H]2[C@H](O)[C@@H](O)[C@@H](O[C@H]3[C@H](O)[C@@H](O)C(O)O[C@@H]3CO)O[C@@H]2CO)[C@H](O)[C@@H](O)[C@@H]1N[C@H]1C=C(CO)[C@@H](O)[C@H](O)[C@H]1O` (stereo not given in full), the figures for the cell viability activity in assay [1] and in assay [2] were -83.5% and -86.3%, respectively.
On to `CCn1c2ccccc2c2cc(Nc3ccnc(NCCCN4CCOCC4)n3)ccc21`, for which the cell viability activity was -79.7% in assay [1] and -84.9% in assay [2].
In the same order, the values of `Cc1csc(-c2nnc(Nc3ccc(Oc4ncccc4-c4ccnc(N)n4)cc3)c3ccccc23)c1` are -28.2% and -46.6%.
Take `O=C(NOCC(O)CO)c1cc(Br)c(F)c(F)c1Nc1ccc(I)cc1F` (stereo not given): the cell viability activity in assay [1] is -75.8%; in assay [2], -79.7%.
In the same order, the values of `C/C(=N\NC(=S)N1CCC1)c1ccccn1` are -82.2% and -88.9%.
`CCOc1cc2ncc(C#N)c(Nc3ccc(OCc4ccccn4)c(Cl)c3)c2cc1NC(=O)/C=C/CN(C)C`: the cell viability activity in assay [1] was -50.3%; in assay [2], -30.9%.
In the same order, the values of `O=C(c1cccc(Cl)c1F)N1CCN(Cc2cccc(Nc3nccs3)n2)CC1` are -27.7% and -25.6%.
In the same order, the values of `CN1CCN(c2ccc3nc(-c4c(N)c5c(F)cccc5[nH]c4=O)[nH]c3c2)CC1` are -60.6% and -77.6%.
In the same order, the values of `FC(F)c1nc2ccccc2n1-c1nc(N2CCOCC2)nc(N2CCOCC2)n1` are -33% and -29.7%.
As to `C=CC(=O)Nc1cccc(Oc2nc(Nc3ccc(N4CCN(C)CC4)cc3)ncc2Cl)c1`, the cell viability activity is -46.3% in assay [1] and -58% in assay [2].
For the compound `CC(C)CCN1c2nc(Nc3cc(F)c(O)c(F)c3)ncc2N(C)C(=O)C1C` (stereo not given), the cell viability activity is -29.4% in assay [1] and 4.41% in assay [2].
`COCCOc1ccc2c(c1)ncn2-c1ccc2cccc(N3CCC(N)CC3)c2n1`: the cell viability activity in assay [1] was -93.4%; in assay [2], -94.6%.
In the same order, the values of `COC(=O)Nc1nc2ccc(SC(C)C)cc2[nH]1` are -43.7% and -5.83%.
Consider `O=c1[nH]cc(F)c(=O)[nH]1`, for which the cell viability activity was -32.3% in assay [1] and -14.8% in assay [2].
As for `C=CCCCCCCCCC(=O)O`, the cell viability activity is -66.5% in assay [1] and -72% in assay [2].
In the same order, the values of `COc1ccc(-c2nc(N3CCOCC3)c3sc(CN(C)c4ncc(C(=O)NO)cn4)cc3n2)cn1` are -94.5% and -93.5%.
In the same order, the values of `O=C(CCCCCCNC(=O)c1cnc(N(c2ccccc2)c2ccccc2)nc1)NO` are -34.4% and -45.9%.
In the case of `COc1cccc2c1C(=O)c1c(O)c3c(c(O)c1C2=O)C[C@@](O)(C(=O)CO)C[C@@H]3O[C@H]1C[C@H](N)[C@@H](O)[C@H](C)O1`, the cell viability activity in assay [1] was -93.5%; in assay [2], -76.5%.
In the case of `CCN(c1cc(C#CCN2CCOCC2)cc(C(=O)NCc2c(C)cc(C)[nH]c2=O)c1C)[C@H]1CC[C@H](N(C)CCOC)CC1`, the cell viability activity in assay [1] was -37.5%; in assay [2], -35.6%.
For `CC(C)Nc1cc(-c2c[nH]c(C(=O)N[C@H](CO)c3cccc(Cl)c3)c2)c(Cl)cn1`, the cell viability activity in assay [1] is -71.1%; in assay [2] it was -78.7%.
In the same order, the values of `CC(C)Oc1ccc(C(=O)N[C@H](CNC(=O)CN(C)C)Cc2ccc(-c3cn4cccc([C@H](C)O)c4n3)cc2)cc1Cl` are -54.6% and -59.4%.
